First the molecules themselves.
B1: PhoQ; a variant is named by its letters at X, in order, P23837 (parent)
chain: MKKLLRLFFPLSLRVRFLLATAAVVLVLSLAYGMVALIGYSVSFDKTTFRLLRGESNLFYTLAKWENNKLHVELPENIDKQSPTMTLIYDENGQLLWAQRDVPWLMKMIQPDWLKSNGFHEIEADVNDTSLLLSGDHSIQQQLQEVREDDDDAEMTHSVAVNVYPATSRMPKLTIVVVDTIPVELKSSYMVWSWFIYVLSANLLLVIPLLWVAAWWSLRPIEALAKEVRELEEHNRELLNPATTRELTSLVRNLNRLLKSERERYDKYRTTLTDLTHSLKTPLXXLQXXLRSLRSEKMSVSDAEPVMLEQISRISQQIGYYLHRASMRGGTLLSRELHPVAPLLDNLTSALNKVYQRKGVNISLDISPEISFVGEQNDFVEVMGNVLDNACKYCLEFVEISARQTDEHLYIVVEDDGPGIPLSKREVIFDRGQRVDTLRPGQGVGLAVAREITEQYEGKIVAGESMLGGARMEVIFGRQHSAPKDE

In all, about 140,000 sequences were measured (“enrichment ratio after two sorts for PhoP signalling”: median about 0, highest 2% from about 11 on). This excerpt belongs to a sample that is enriched for the highest values.

In this assay the parent is B1. The experiment in a line: enrichment ratio after two sorts for PhoP signalling (ratio (wild type AVST 3.29)); higher = more functional. As to conditions: with PhoP (E. coli).
ITMN: the enrichment ratio is not above 0.25.

Regarding VVYG, the enrichment ratio was not above 0.25.

Regarding VHNY, the enrichment ratio is not above 0.25.

As to HMES, the enrichment ratio is not above 0.25.

In the case of TVTM, the enrichment ratio was found to be 16.6.

For the variant SPNM, the enrichment ratio is not above 0.25.

As to RGTM, the enrichment ratio is not above 0.25.

Take KSTM: the enrichment ratio was not above 0.25.

With FVNM, the enrichment ratio is not above 0.25.

In the case of TGTM, the enrichment ratio came to 15.

For AGTS, the enrichment ratio is 7.67.

As to TVNM, the enrichment ratio is 13.5.

With SPTM, the enrichment ratio is not above 0.25.

As to YWTM, the enrichment ratio is not above 0.25.

With GGTM, the enrichment ratio worked out at 1.63.

On to AGTM, for which the enrichment ratio amounted to 16.2.

On to DANA, for which the enrichment ratio was not above 0.25.

For the variant MGIR, the enrichment ratio is not above 0.25.

For PYLL, the enrichment ratio is not above 0.25.

In the case of VWQC, the enrichment ratio is not above 0.25.

Regarding KPYK, the enrichment ratio is not above 0.25.

On to NMSK, for which the enrichment ratio is not above 0.25.

Consider GWYP, for which the enrichment ratio is not above 0.25.

Consider NKWL, for which the enrichment ratio was not above 0.25.

Take YWTA: the enrichment ratio is not above 0.25.

In the case of TAYI, the enrichment ratio was found to be 10.2.

Consider TAPY, for which the enrichment ratio was not above 0.25.

For TAAY, the enrichment ratio was 15.7.

As for TAGY, the enrichment ratio came out at 34.1.

Consider NAGY, for which the enrichment ratio was not above 0.25.

Take KAGY: the enrichment ratio is not above 0.25.

For the variant NVMG, the enrichment ratio was not above 0.25.

SYKQ: the enrichment ratio was not above 0.25.

As for DDMM, the enrichment ratio is not above 0.25.

With FLYG, the enrichment ratio is not above 0.25.

As to YCDY, the enrichment ratio was not above 0.25.

On to PSFY, for which the enrichment ratio was not above 0.25.

For WEWY, the enrichment ratio is not above 0.25.

With VFIN, the enrichment ratio was not above 0.25.

For YVGY, the enrichment ratio is not above 0.25.

In the case of HIQN, the enrichment ratio is not above 0.25.

Consider MNWE, for which the enrichment ratio is 17.9.

As to MNHG, the enrichment ratio is not above 0.25.

Consider TNWE, for which the enrichment ratio was not above 0.25.

For MNQN, the enrichment ratio is not above 0.25.

For the variant MNWI, the enrichment ratio stood at 6.11.

In the case of MNIE, the enrichment ratio is not above 0.25.

Consider MNWG, for which the enrichment ratio is 15.6.

For MNWN, the enrichment ratio is 15.4.

On to MNVG, for which the enrichment ratio is not above 0.25.

In the case of TSGQ, the enrichment ratio is 7.96.

As for PQQF, the enrichment ratio is not above 0.25.

Consider WRDC, for which the enrichment ratio is not above 0.25.

On to YIGM, for which the enrichment ratio is 0.38.

On to QPLM, for which the enrichment ratio is not above 0.25.

With YELS, the enrichment ratio amounted to 14.9.

For YILM, the enrichment ratio is 12.1.

For the variant YEWI, the enrichment ratio is not above 0.25.

On to TALM, for which the enrichment ratio is 15.3.

Turning to YELA, the enrichment ratio is not above 0.25.

In the case of HPLM, the enrichment ratio is not above 0.25.

As for HYLM, the enrichment ratio was not above 0.25.

With WALM, the enrichment ratio was 6.02.

Take HALM: the enrichment ratio is 14.3.

In the case of KALM, the enrichment ratio was not above 0.25.

Turning to SGGE, the enrichment ratio was not above 0.25.

Consider MSWN, for which the enrichment ratio was found to be 8.63.

For TQHK, the enrichment ratio is not above 0.25.

Consider KKLF, for which the enrichment ratio is not above 0.25.

On to HYYY, for which the enrichment ratio was not above 0.25.

For VMNW, the enrichment ratio is not above 0.25.

In the case of NFPM, the enrichment ratio is not above 0.25.

As to MDYM, the enrichment ratio was not above 0.25.

For TGWM, the enrichment ratio turned out to be 0.965.

Turning to FLTQ, the enrichment ratio was not above 0.25.

Consider HCKA, for which the enrichment ratio is not above 0.25.

In the case of FSYE, the enrichment ratio was not above 0.25.

As for VALM, the enrichment ratio was 16.8.

WKLM: the enrichment ratio is not above 0.25.

Take YWLM: the enrichment ratio was not above 0.25.

Take NALM: the enrichment ratio is 5.51.

In the case of PKLM, the enrichment ratio was not above 0.25.

Turning to VILM, the enrichment ratio came out at 1.31.

In the case of AALM, the enrichment ratio was found to be 14.8.

Take YALM: the enrichment ratio amounted to 12.7.

On to AKLM, for which the enrichment ratio is 12.4.

For the variant VLLM, the enrichment ratio stood at 0.26.

For the variant RGGT, the enrichment ratio was not above 0.25.

As for TCHA, the enrichment ratio is not above 0.25.

Take ESLN: the enrichment ratio was not above 0.25.

With AYSD, the enrichment ratio was not above 0.25.

On to WYCA, for which the enrichment ratio was not above 0.25.

Regarding QFWH, the enrichment ratio was not above 0.25.

Consider FYES, for which the enrichment ratio was not above 0.25.

Consider YMRA, for which the enrichment ratio was not above 0.25.

Regarding QDSF, the enrichment ratio is not above 0.25.

Consider SHGM, for which the enrichment ratio was not above 0.25.

With FTLM, the enrichment ratio amounted to 8.49.

As for AHLM, the enrichment ratio was determined as 12.1.

Turning to YHLM, the enrichment ratio stood at 0.877.

On to YELM, for which the enrichment ratio is 13.8.

For YELF, the enrichment ratio was found to be 0.264.

Take SHLA: the enrichment ratio turned out to be 3.56.

As for SHLM, the enrichment ratio stood at 19.3.

Take AYLM: the enrichment ratio is not above 0.25.

ANLM: the enrichment ratio turned out to be 13.3.

With WNLM, the enrichment ratio was not above 0.25.

Turning to AILM, the enrichment ratio was 5.76.

For the variant ATSH, the enrichment ratio was found to be 10.6.

In the case of RYPH, the enrichment ratio was not above 0.25.

In the case of VVLY, the enrichment ratio was not above 0.25.

Consider VSDV, for which the enrichment ratio is not above 0.25.

With FWLQ, the enrichment ratio is not above 0.25.

Consider ISFK, for which the enrichment ratio is not above 0.25.

HFQN: the enrichment ratio is not above 0.25.

SRTQ: the enrichment ratio was not above 0.25.

For the variant FDLM, the enrichment ratio was not above 0.25.

For the variant TKLM, the enrichment ratio was 21.3.

With AQLM, the enrichment ratio was found to be 19.4.

For the variant IQLM, the enrichment ratio stood at 3.4.

Regarding APLM, the enrichment ratio was not above 0.25.

Take NHLM: the enrichment ratio was not above 0.25.

As for KKLM, the enrichment ratio was not above 0.25.

VHLM: the enrichment ratio was not above 0.25.

In the case of ADLM, the enrichment ratio turned out to be 12.7.

As for HKLM, the enrichment ratio is not above 0.25.

As for THLM, the enrichment ratio turned out to be 12.3.

In the case of FHFT, the enrichment ratio is not above 0.25.

With HCCR, the enrichment ratio was not above 0.25.

Regarding PGAV, the enrichment ratio was not above 0.25.

With DVEF, the enrichment ratio was not above 0.25.

As to FMQW, the enrichment ratio is not above 0.25.

For the variant QFLI, the enrichment ratio is not above 0.25.

For NSRM, the enrichment ratio is not above 0.25.

On to RLVV, for which the enrichment ratio was not above 0.25.

On to PVNN, for which the enrichment ratio is not above 0.25.

With TNEN, the enrichment ratio is not above 0.25.

Turning to YTNN, the enrichment ratio is not above 0.25.

On to TNMN, for which the enrichment ratio was not above 0.25.

In the case of TNQN, the enrichment ratio is 16.8.

Take TTNN: the enrichment ratio was found to be 17.8.

For SPNN, the enrichment ratio is not above 0.25.

Turning to KCNN, the enrichment ratio was not above 0.25.

Consider TNNN, for which the enrichment ratio amounted to 14.7.

Turning to ITNN, the enrichment ratio was not above 0.25.

In the case of TWNN, the enrichment ratio is 0.76.

On to TVNN, for which the enrichment ratio was determined as 12.7.

Consider MDAD, for which the enrichment ratio is not above 0.25.

As for QRKY, the enrichment ratio was not above 0.25.

Turning to NDMN, the enrichment ratio is not above 0.25.

For EKIL, the enrichment ratio is not above 0.25.

As to PHCG, the enrichment ratio was not above 0.25.

As to SNES, the enrichment ratio is not above 0.25.

IPVP: the enrichment ratio is not above 0.25.

For the variant TNQH, the enrichment ratio amounted to 15.

Consider MNQH, for which the enrichment ratio is not above 0.25.

For the variant FDNN, the enrichment ratio was not above 0.25.

As to LTNN, the enrichment ratio was not above 0.25.

On to TDNN, for which the enrichment ratio amounted to 33.6.

As to TNKH, the enrichment ratio is not above 0.25.

For ISMG, the enrichment ratio came out at 1.17.

As to WDMF, the enrichment ratio is not above 0.25.

Consider KSIQ, for which the enrichment ratio was not above 0.25.

As for WNCS, the enrichment ratio is not above 0.25.

TCTI: the enrichment ratio was 17.1.

With TCTC, the enrichment ratio is 11.4.

With TCIC, the enrichment ratio is not above 0.25.

TCDW: the enrichment ratio is not above 0.25.

TCTH: the enrichment ratio is 3.96.

As for TCTA, the enrichment ratio amounted to 11.4.

For the variant TCTK, the enrichment ratio worked out at 5.27.

Take TCTE: the enrichment ratio was not above 0.25.

On to KCTA, for which the enrichment ratio is not above 0.25.

For the variant TCTS, the enrichment ratio is 17.5.

Turning to KCTI, the enrichment ratio was not above 0.25.

TCNK: the enrichment ratio was not above 0.25.

For the variant WMFM, the enrichment ratio is not above 0.25.

As for HQPT, the enrichment ratio is not above 0.25.

For PYKQ, the enrichment ratio is not above 0.25.

On to WRPH, for which the enrichment ratio was not above 0.25.

LLYS: the enrichment ratio is not above 0.25.

On to VMRN, for which the enrichment ratio was not above 0.25.

For the variant AANR, the enrichment ratio was not above 0.25.

Take IGAM: the enrichment ratio was not above 0.25.

For the variant SVEG, the enrichment ratio was not above 0.25.

Take NHNM: the enrichment ratio was not above 0.25.

With VWYA, the enrichment ratio is not above 0.25.

Turning to SFCD, the enrichment ratio is not above 0.25.

With SSCI, the enrichment ratio is 24.5.

As for FSCQ, the enrichment ratio was 7.11.

Turning to SSCG, the enrichment ratio amounted to 12.6.

For SLCV, the enrichment ratio was found to be 7.13.

In the case of TSCG, the enrichment ratio worked out at 7.32.

As to KSCG, the enrichment ratio turned out to be 1.82.

For the variant SSQP, the enrichment ratio was not above 0.25.

For SPCV, the enrichment ratio is not above 0.25.

For SSCQ, the enrichment ratio worked out at 13.4.

Regarding SSCE, the enrichment ratio worked out at 3.26.

Regarding SSCV, the enrichment ratio is 18.4.

Turning to SSCS, the enrichment ratio worked out at 9.51.
